Among the data in PubChem BioAssay (NCATS) are outcome values, retold here.

Records with an inconclusive call do not appear. Activity calls are given as the source filed them. The call rests on the fitted dose curve; in most records, active means well fitted curve in the direction sought with a large enough effect; inconclusive means small, poorly fitted or top-dose-only effect, or another doubt; inactive means no such curve, though single readings can be large; an effect the other way counts as inactive or inconclusive.

The first experiment can be described thus: MultiTox-Fluor Cytotoxicity Assay - LYMP1-002 - Live Cells (AID 955).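 Further: cells exposed to compound for 16 hours.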 The following applies: LYMP1-002 lymphoblastoid live-cell protease fluorescence viability; series mostly up to 46.1 µM. The method in brief:
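Cells were seeded at 2500 per well and incubated 5 hr. Compounds were then added for 16 hr at 37 C, followed by MultiTox-Fluor reagent for 60 min at room temperature and fluorescence reading of viable-cell protease signal.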
Consider `CC/C(C)=N/O`, for which the compound was classed as inactive.

For `Nc1c(Cl)cc(Cl)cc1Cl`, the compound was classed as inactive.

For `Nc1ccc(Cl)cc1[N+](=O)[O-]`, the outcome was inactive.

With `OC/C(Br)=C(\Br)CO`, the call was inactive.

Consider `CCC=O`, for which the compound was called inactive.

Take `CC(=O)OC(C)C`: the compound was classed as inactive.

Consider `C=CCn1c(=O)n(CC=C)c(=O)n(CC=C)c1=O`, for which the compound was classed as inactive.

Consider `CCCCCCCCCCCCOCC1CO1` (stereo not drawn), for which the compound was classed as inactive.

On to `CCOC(=O)C(C)C(C)=O` (stereo not drawn), for which the compound was classed as inactive.

With `Oc1cccc(Nc2ccccc2)c1`, the compound was called inactive.

Take `C1CCC2OC2C1` (stereo not drawn): the outcome was inactive.

On to `Nc1ccc([N+](=O)[O-])c(N)c1`, for which the compound was called inactive.

Turning to `CSc1ccc(C=O)cc1`, the call was inactive.

As for `O=C(Cl)c1ccccc1[N+](=O)[O-]`, the compound was classed as inactive.

Take `Nc1cccc([N+](=O)[O-])c1`: the compound was called inactive.

On to `CCOCCOCC`, for which the compound was classed as inactive.

In the case of `C=CC(=O)NC(C)C`, the result was inactive.

As for `O=[N+]([O-])c1cccc(Cl)c1`, the result was inactive.

For the compound `CCC(C)(C)C(=O)O`, the call was inactive.

As for `C/C(C=O)=C/c1ccccc1`, the outcome was inactive.

As to `CC(C)(O)C(=O)O`, the result was inactive.

For the compound `CC(=O)OCCC(C)C`, the compound was classed as inactive.

In the case of `CCC(C)(C)C`, the compound was called inactive.

For `CC(C)CO`, the compound was classed as inactive.

On to `CCOc1cccc(N)c1`, for which the call was inactive.

With `O=C1OC(=O)c2cc([N+](=O)[O-])ccc21`, the compound was called inactive.

As to `COC(=O)CCCC(=O)OC`, the outcome was inactive.

For the compound `NC=O`, the compound was called inactive.

In the case of `O=C(Cl)c1cccc([N+](=O)[O-])c1`, the result was inactive.

`Cc1ccc2oc(=O)ccc2c1`: the outcome was inactive.

On to `CC(=O)CCc1ccccc1`, for which the result was inactive.

In the case of `C=CCCCCCCC=C`, the outcome was inactive.

Consider `O=C(O)CNC(=O)c1ccc(CO)o1`, for which the result was inactive.

For the compound `Clc1ccccn1`, the compound was classed as inactive.

For `Nc1cc([N+](=O)[O-])ccc1C(=O)O`, the call was inactive.

On to `Nc1cccc(O)c1`, for which the result was inactive.

`CCOCCO`: the compound was classed as inactive.

For `O=C(Cl)c1c(Cl)cccc1Cl`, the compound was classed as inactive.

`ICCc1ccccc1`: the compound was called inactive.

A further experiment is described as follows: MultiTox-Fluor Cytotoxicity Assay - LYMP1-002 - Dead Cells (AID 960).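 Further: cells exposed to compound for 16 h at 37 °C; nearly all actives have a fitted effect of over 60% in size.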 The following applies: LYMP1-002 lymphoblastoid cells, dead-cell protease fluorescence; series mostly up to 46.1 µM. The method in brief: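 Cells were plated, rested 5 hr, then treated with compound dilution series for 16 hr at 37 C. After adding substrate reagent and 60 min at room temperature, dead-cell protease fluorescence gave concentration-response curves fitted by the Hill equation.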
Regarding `CC/C(C)=N/O`, the compound was classed as inactive.

Turning to `Nc1c(Cl)cc(Cl)cc1Cl`, the compound was classed as inactive.

For `Nc1ccc(Cl)cc1[N+](=O)[O-]`, the compound was classed as inactive.

Turning to `OC/C(Br)=C(\Br)CO`, the outcome was inactive.

In the case of `CCC=O`, the result was inactive.

Turning to `CC(=O)OC(C)C`, the compound was called inactive.

For `C=CCn1c(=O)n(CC=C)c(=O)n(CC=C)c1=O`, the result was inactive.

Consider `CCCCCCCCCCCCOCC1CO1` (stereo not drawn), for which the result was inactive.

Take `CCOC(=O)C(C)C(C)=O` (stereo not drawn): the compound was classed as inactive.

For the compound `Oc1cccc(Nc2ccccc2)c1`, the compound was classed as inactive.

As for `C1CCC2OC2C1` (stereo not drawn), the compound was classed as inactive.

`Nc1ccc([N+](=O)[O-])c(N)c1`: the call was inactive.

Consider `CSc1ccc(C=O)cc1`, for which the result was inactive.

For `O=C(Cl)c1ccccc1[N+](=O)[O-]`, the call was inactive.

In the case of `Nc1cccc([N+](=O)[O-])c1`, the result was inactive.

`CCOCCOCC`: the compound was called inactive.

`C=CC(=O)NC(C)C`: the result was inactive.

Consider `O=[N+]([O-])c1cccc(Cl)c1`, for which the compound was classed as inactive.

Take `CCC(C)(C)C(=O)O`: the call was inactive.

In the case of `C/C(C=O)=C/c1ccccc1`, the call was inactive.

Take `CC(C)(O)C(=O)O`: the outcome was inactive.

As to `CC(=O)OCCC(C)C`, the call was inactive.

Regarding `CCC(C)(C)C`, the compound was classed as inactive.

Turning to `CC(C)CO`, the result was inactive.

For `CCOc1cccc(N)c1`, the outcome was inactive.

With `O=C1OC(=O)c2cc([N+](=O)[O-])ccc21`, the call was inactive.

With `COC(=O)CCCC(=O)OC`, the call was inactive.

On to `NC=O`, for which the compound was called inactive.

For the compound `O=C(Cl)c1cccc([N+](=O)[O-])c1`, the result was inactive.

Take `Cc1ccc2oc(=O)ccc2c1`: the call was inactive.

In the case of `CC(=O)CCc1ccccc1`, the compound was called inactive.

Turning to `C=CCCCCCCC=C`, the result was inactive.

Take `O=C(O)CNC(=O)c1ccc(CO)o1`: the result was inactive.

In the case of `Clc1ccccn1`, the result was inactive.

Consider `Nc1cc([N+](=O)[O-])ccc1C(=O)O`, for which the result was inactive.

On to `Nc1cccc(O)c1`, for which the call was inactive.

Consider `CCOCCO`, for which the result was inactive.

Turning to `O=C(Cl)c1c(Cl)cccc1Cl`, the compound was called inactive.

Consider `ICCc1ccccc1`, for which the result was inactive.
